The text below walks through data of PubChem BioAssay (NCI).

“And” between values parts separate entries of the source, which are not always exact repeats. Equal values may be shown once. The panel holds about 83,000 compounds, 20% with a hit somewhere; the sample as a whole holds those more often.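 Growth was measured after 48 h exposure to one concentration of compound in 96-well plates. Values under 10 count as active.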 The source made the active and inactive calls.

The test concerns MDA-MB-468 breast. Kind of test: NCI-60 one-dose screen, 48 h (100 = growth as untreated, 0 = no growth, -100 = all killed). The note with it: 10 µM unless noted.
Take `CC1(/C=N/NC(N)=S)NC(=O)NC1=O` (centres undefined): the growth is 102% (inactive). In the case of `Oc1ccc(Br)cc1/C=N/NC(=S)NC12CC3CC(CC(C3)C1)C2`, the growth was 46.8% (inactive). As for `Cc1cccc(Cc2cnc(NC(=O)c3ccc4nnsc4c3)s2)c1`, the growth is 94.8% (inactive). The same measure for `CCOC(=O)c1cc(C(=O)c2ccc(OC)c(OC)c2)n2c1ccc1ccccc12`: 97% (inactive); for `C=CCN1CCCC1=O`: 96.5% (inactive); for `O=C(CSc1nnc(-c2ccc(Cl)cc2)o1)c1ccccc1`: 97.1% (inactive).

In the case of `COc1ccc(C2CC(c3ccc(Nc4ccnc5cc(Cl)ccc45)cc3)=NN2C=O)cc1` (centres undefined), the growth is 9.91% (active). Consider `CCCc1cc2cc(-n3nc(C)c4c3CC(C)(C)CC4=O)cc(NC3CCC(O)CC3)c2c(=O)[nH]1` (centres undefined), for which the growth was -0.951% (active).

`C/C(=N\NC(=O)c1ccc(C(C)(C)C)cc1)c1ccc(O)cc1O`: the growth was -26.3% (active). The same measure for `CCOC(=O)c1c(C=O)nc2ccccc2c1/C=C/c1ccc(Cl)cc1`: 102% (inactive); for `O=C(Nc1ccc(-c2nc(N3CCOCC3)c3cccn3n2)cc1)Nc1cccnc1`: -37.9% (active); for `COc1cc2c3c(n(CCCNC4CCCCC4)c(=O)c2cc1OC)-c1cc2c(cc1C3=O)OCO2`: 78.8% (inactive). With `O=C(Nc1cccc(Cn2c(=O)[nH]c3ccc(Oc4ncccn4)cc3c2=O)c1)c1cccc(Cl)c1`, the growth is 18.6% (inactive). In the case of `O=c1[nH]c2c3ccncc3cc(-c3cccc(Cl)c3)c2c2cnccc12` it was 42.1% (inactive); in that of `O=C(NCCCN1CCC(N2CCCCC2)CC1)C1=Cc2cc(Br)ccc2OC1`, 45.6% (inactive). The same measure for `CC(=O)C1CC(C)CCC1C(C)C` (centres undefined): -8.03% (active); for `c1ccc(Cc2cccc[n+]2C(c2ccccc2)c2ccccc2)cc1`: -6.43% (active); for `CC(=O)c1cccc(NS(=O)(=O)c2cccc(C(=O)Nc3ccc(Br)cc3)c2)c1`: 1.14% [25 µM] (active).

On to `O=C1/C(=C/c2ccc(O)cc2)CSc2ccc(Cl)cc21`, for which the growth is 30.2% (inactive). The same measure for `Cc1ccc2nc(SCC(=O)Nc3ccc(-c4nc5ccccc5s4)c(Cl)c3)[nH]c2c1`: 101% (inactive). The same measure for `CN1CCN(c2nc(-c3csc(-c4ccccc4)n3)cc3ccccc23)CC1`: -71.9% (active); for `CN(C)c1ccc(/C=N/NC(=O)c2cccc3ccccc23)c(Cl)c1`: -7.38% (active). In the case of `O=C(CN(C1CCCCC1)C1CCCCC1)Nc1ccc(S(=O)(=O)c2ccc(NC(=O)CN(C3CCCCC3)C3CCCCC3)cc2)cc1` it was -55.1% (active); in that of `FC(F)(F)c1cn(CCN2CCOCC2)c2ncnc(Cl)c12`, 9.54% (active); in that of `CN(C)CC(O)c1ccc(/C=C/c2ccc(Cl)cc2)cc1` (centres undefined), -84.4% (active). Regarding `CNCCOc1nc2c3cnccc3cc(-c3cc(OC)c(OC)c(OC)c3)c2c2ccncc12`, the growth was -43.2% (active). On to `Clc1cccc(/C=N/Nc2nc(N/N=C/c3cccc(Cl)c3)nc(N3CCCCC3)n2)c1`, for which the growth was 76.3% (inactive). In the case of `Cc1cc(=O)oc2cc(OCCCOc3ccc(/C=C/C(=O)Nc4ccc(Br)cc4)cc3)ccc12`, the growth is 75.9% (inactive). Take `COc1nc(N)nc2c1ncn2C1OC(CO)CC1O` (centres undefined): the growth is 98.5% (inactive).

In the case of `OC(COc1ccccc1Cl)CN1CCN(c2ccc(Cl)cc2)CC1` (centres undefined), the growth is 95.7% (inactive). For the molecule `COC(=O)[C@]12CC[C@@H](C)[C@H](C)[C@@H]1C1=CC[C@@H]3[C@@]4(C)C(C=O)=C[C@@](C)(COS(C)(=O)=O)C4[C@H](O)C[C@@]3(C)[C@]1(C)CC2` (some centres undefined), the growth was -64.7% (active). As for `NC(N)=NN=c1c(=O)c2ccccc2c1=O`, the growth was 106% (inactive).

With `NS(=O)(=O)c1ccc(Nc2nc(O)c(/C=C3\C=Nc4ccccc43)s2)cc1`, the growth was 104% (inactive). In the case of `O=C1C(Cl)=C(N=Nc2c(Cl)c(O)c3ccccc3c2O)C(=O)c2ccccc21` it was 66.3% (inactive); in that of `Cn1cc2c(=O)nc3c(-c4nc5ccccc5[nH]4)n[nH]n3c2n1`, 83.3% (inactive); in that of `O=C(NCCCNC(=O)OCc1ccc2c(Br)cc(Br)c(O)c2n1)OCc1ccc2c(Br)cc(Br)c(O)c2n1`, -72% (active).

Consider `Cc1ccc(S(=O)(=O)Oc2ccc(Br)cc2Br)cc1`, for which the growth is 23.7% (inactive). In the case of `C=C(C)C(=O)Nc1ccc(NC(C)C)cc1` it was 111% (inactive); in that of `CC(=O)c1ccccc1O`, 101% (inactive) and 103% (inactive) and 108% (inactive).
